Activity calls are given as the source filed them.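 How the source made its calls, unless noted: active means visually confirmed hit in the image check and inhibition above 20%; inconclusive means visually confirmed hit but inhibition not above 20%; inactive means no visual hit in the image check.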

Test [1] can be described thus: inhibitors of TNFa-induced NFkB p65 translocation, primary screen, imaging, HUVEC, MLSMR starter and 10KST1 sets (AID 438;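 active means inhibition above 20% together with a positive visual image hit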;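 further: compound added about 3h40 before a 20 min TNFalpha stimulation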;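 on inhibition: signal is the nuclear over cytoplasmic p65 intensity ratio per well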). The note with it: HUVEC TNFa-induced p65 nuclear translocation; cell count: measured here: nuclei count (cytotoxicity indicator), at 2.08 µM; inhibition: at 2 µM, stronger effect = higher value, 0% TNFa-plus-vehicle, 100% no-TNFa wells.
A short description of test [2]: inhibitors of mutant huntingtin aggregation, primary screen, imaging, exon1htt(103Q)mCFP cells, high-content imaging (AID 483;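 active means visual image review flags a hit and inhibition of aggregation exceeds 20%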;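 further: compound exposure lasted 3 days before fixation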;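 on nuclei count: percent of the per-plate median nuclei count of sample wells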). The settings on record: exon1htt(103Q)mCFP cell line, aggregate imaging, at 2 µM; inhibition of aggregation: stronger effect = higher value; nuclei count: measured here: cell count, toxicity.
Test [3] is described as follows: inhibitors of E-selectin induction by TNFa, primary screen, imaging, HUVEC, immunofluorescence, MLSMR starter and 10KST1 sets (AID 487).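 On inhibition: signal is fraction of cell area covered by stained E-selectin grains.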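 On nuclei count: 100% = median nuclei count of all wells on the same plate.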 The settings on record: HUVEC TNFalpha-induced E-selectin immunofluorescence imaging, at 2 µM; inhibition: stronger effect = higher value; nuclei count: measured here: cell number, toxicity.
Test [4] is described as follows: DUSP6 inhibitors restoring Erk phosphorylation by chemical complementation, primary imaging in DUSP6-transfected HeLa (AID 609;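 active means compounds giving at least 50% inhibition in the cell-based MKP-3 phosphatase rescue imaging test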;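 on inhibition: phospho-Erk level distribution per well compared with pooled transfected vehicle control wells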). The settings on record: HeLa MKP-3 transfected, phospho-Erk imaging KS statistic, at 10 µM, cells stimulated with TPA for 15 min.
The target in test [5] is Dual specificity protein phosphatase 6 (Homo sapiens) (UniProt Q16828). The description is as above. The note with it: HeLa MKP-3 transfected, phospho-Erk imaging KS statistic; at 10 µM; stronger effect = higher value; cells stimulated with TPA for 15 min.
Test [6] concerns the target Voltage-gated potassium channel subunit beta-2 (Rattus norvegicus) (UniProt P62483). The experiment in a line: KvBeta enzyme negative modulators, primary screen, biochemical, NADPH fluorescence (AID 622;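 active means fluorescence slope higher than the sample average by over 3 SD, cut at about -0.22 in these data, passing the limit was not always enough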;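 further: slope of raw intensity against log time taken from 70 to 1610 s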). The note with it: recombinant KvBeta, 4-cyanobenzaldehyde reduction, at 10 µM, stronger effect = higher value.
The target is the same in test [7]. In words: KvBeta positive modulators, primary screen, biochemical, NADPH fluorescence (AID 623;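 active means NADPH fluorescence slope more negative than the mean of all samples by about 3 SD, 99.7% confidence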;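 further: fluorescence intensity change per second fitted from 20 to 320 s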). The note with it: Recombinant KvBeta, NADPH fluorescence decrease slope, 10 min; at 10 µM; stronger effect = lower value.
The target in test [8] is Alpha-2C adrenergic receptor (Homo sapiens) (UniProt P18825). The experiment in a line: modulators of alpha2C/GIRK thallium flux, primary screen, cell-based, HEK293 alpha2C/GIRK1/2 (AID 624;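 active means fluorescence slope after compound addition differing from the mean of all screened samples at 99.7% confidence, in either direction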;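 further: slope of fluorescence ratio to pre-addition baseline per second over 15 to 24 s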). The note with it: thallium flux BTC fluorescence, at 10 µM, actives lie on both sides.
Test [9] can be described thus: inhibitors of larval lipid processing in zebrafish, primary screen, whole organism, PED6 fluorescence, gall bladder and intestine (AID 686;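 active means a full or partial loss of lipid-probe fluorescence in the fish gall bladder, intestine or both, judged by eye; inactive means no fluorescence loss, or compound toxic to the fish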;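 further: larvae 5 to 7 days old with five fish per well; signal comes from phospholipase A2 cleavage of quenched PED6 carried via bile; overnight exposure to compound and PED6 before scoring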). The settings on record: Zebrafish larvae PED6 lipid processing, fluorescence scoring; screened at 20 µM (by protocol).
Test [10] is described as follows: inhibitors of Chlamydomonas gravitaxis, primary screen, whole organism, Chlamydomonas reinhardtii, WT vs cilia-less mutant, absorbance, 96-well (AID 463189;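 active means inhibition at or above 50% relative to wild type and mutant plate controls; inactive means inhibition below 50%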;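 further: 0% = wild type cc124 cells in DMSO and 100% = ciliumless bld1 mutant cells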). The settings on record: OD600 absorbance, 2 days, at 10 µM, stronger effect = higher value.
Test [11] can be described thus: inhibitors of Sendai virus-induced IRF3 signaling, primary screen, TLR/RLR signaling modifier project, cell-based, Sendai virus stimulus, luciferase, 10K MLSCN set (AID 602276;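 active means inhibition at or above 50% at 10 µM; inactive means inhibition below 50%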;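 further: firefly luciferase from ISG56 promoter only with Renilla not read in this screen; 0% = Sendai virus plus DMSO and 100% = medium plus DMSO without virus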). The note with it: HEK293 RL24 IRF3 luciferase reporter, at 10 µM, stronger effect = higher value.
Test [12] is described as follows: inhibitors of poly I:C-induced TLR3 signaling, primary screen, cell-based, poly I:C stimulus, luciferase, 10K MLSCN set (AID 602277;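 active means inhibition of the reporter signal at or above 50%; inactive means inhibition below 50%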). The note with it: HEK293-TLR3 RL24 IRF3 luciferase reporter, at 10 µM, stronger effect = higher value. For orientation: A reporter such as luciferase makes a cellular process visible.
Setting [13] is: measured here: cell density z-score.
Setting [14] is: measured here: nuclear c-Myc green intensity z-score.
Where [15] appears, read: measured here: nuclear pErk red intensity z-score, stronger effect = higher value.

Sequence of Voltage-gated potassium channel subunit beta-2 (Rattus norvegicus) (P62483 whole entry, looked up): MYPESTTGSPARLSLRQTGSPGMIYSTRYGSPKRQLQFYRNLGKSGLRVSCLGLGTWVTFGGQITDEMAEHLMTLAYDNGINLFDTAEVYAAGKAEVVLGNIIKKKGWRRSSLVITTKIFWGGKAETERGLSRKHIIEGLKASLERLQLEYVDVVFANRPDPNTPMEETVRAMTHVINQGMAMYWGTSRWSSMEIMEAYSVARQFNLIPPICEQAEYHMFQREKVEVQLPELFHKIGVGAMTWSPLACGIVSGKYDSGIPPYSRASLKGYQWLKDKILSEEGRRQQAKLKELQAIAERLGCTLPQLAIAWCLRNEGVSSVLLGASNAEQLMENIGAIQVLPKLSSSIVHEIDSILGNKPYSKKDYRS
Sequence of Dual specificity protein phosphatase 6 (Homo sapiens) (Q16828 whole entry, looked up): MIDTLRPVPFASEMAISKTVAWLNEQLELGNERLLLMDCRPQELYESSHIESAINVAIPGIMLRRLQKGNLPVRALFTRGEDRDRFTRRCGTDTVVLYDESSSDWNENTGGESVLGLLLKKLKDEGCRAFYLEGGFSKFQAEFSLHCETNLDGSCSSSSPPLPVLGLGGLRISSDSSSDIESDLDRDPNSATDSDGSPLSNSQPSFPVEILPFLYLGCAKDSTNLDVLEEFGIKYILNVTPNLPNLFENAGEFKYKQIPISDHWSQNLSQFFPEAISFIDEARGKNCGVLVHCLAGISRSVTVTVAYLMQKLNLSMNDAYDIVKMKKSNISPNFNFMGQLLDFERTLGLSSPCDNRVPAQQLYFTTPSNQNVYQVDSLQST
Sequence of Alpha-2C adrenergic receptor (Homo sapiens) (P18825 whole entry, looked up): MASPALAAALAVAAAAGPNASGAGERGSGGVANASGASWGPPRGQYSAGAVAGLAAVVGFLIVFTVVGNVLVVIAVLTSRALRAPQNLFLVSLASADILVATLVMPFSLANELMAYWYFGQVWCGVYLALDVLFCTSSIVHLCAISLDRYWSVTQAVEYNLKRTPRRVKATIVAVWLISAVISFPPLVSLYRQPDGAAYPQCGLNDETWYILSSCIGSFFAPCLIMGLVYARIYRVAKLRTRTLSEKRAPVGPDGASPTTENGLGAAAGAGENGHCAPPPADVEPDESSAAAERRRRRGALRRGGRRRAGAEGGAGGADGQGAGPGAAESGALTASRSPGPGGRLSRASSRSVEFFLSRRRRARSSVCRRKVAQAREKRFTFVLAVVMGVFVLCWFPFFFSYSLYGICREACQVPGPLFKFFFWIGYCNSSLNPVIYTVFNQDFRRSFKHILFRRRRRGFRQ

One may read the inhibition as the drop in the measured response relative to a control, in per cent. Take `CCNC(=O)N(C)c1nncnc1C(=O)NC`: the cell count in test [1] came out at 435. Also, the inhibition in test [1] is -12.6% (inactive); in test [3], -11.1% (inactive); in test [5], 2.92% (inactive); in test [10] it was 35.2% (inactive); in test [11], 18.1% (inactive); in [12], 22.2% (inactive). For the same molecule, the inhibition of aggregation in test [2] is 6.9% (inactive). For the same molecule, the nuclei count in test [2] and in test [3] was 105% throughout. The results for the z-score in [4] (setting [13]), in [4] (setting [14]) and in test [4] (setting [15]) were 0.426, 0.386 and 0.174, respectively. The fluorescence slope in test [6] was -0.505 (inactive). Further, the NADPH fluorescence slope in test [7] was -4.4e-05 (inactive). In test [8], the slope was 0.00736 (inactive). Further, the call in test [9] was inactive.

On to `OC[C@H]1O[C@@H](n2cnc3c(NC4CCCC4)ncnc32)[C@H](O)[C@@H]1O`, for which the cell count in [1] came out at 528. Also, the inhibition was -13.1% (inactive) in test [1]; -19.6% (inactive) in [3]; 11.3% (inactive) in test [5]; 30.3% (inactive) in [10]; -1.14% (inactive) in [11]; 12.9% (inactive) in [12]. The inhibition of aggregation in [2] is -15.5% (inactive). For the same molecule, the values for the nuclei count in test [2] and in test [3] were 110% and 126%, respectively. Besides, the z-score in test [4] (setting [13]) was 1.27; in test [4] (setting [14]) it was -0.327; in test [4] (setting [15]), -0.893. Besides, the fluorescence slope in test [6] was -0.459 (inactive). In test [7], the NADPH fluorescence slope is 2.3e-05 (inactive). Further, in [8], the slope was 0.00611 (inactive). In addition, in test [9], the result was inactive.

For `CCSc1nc(N)c(C#N)c(-c2ccccc2Cl)c1C#N`, the cell count in test [1] is 494. The inhibition is -3.2% (inactive) in [1]; -29% (inactive) in test [3]; -5.89% (inactive) in test [5]; -6.34% (inactive) in [10]; -0.977% (inactive) in [11]; 7.05% (inactive) in [12]. The inhibition of aggregation in test [2] was 25.1% (inactive). Also, the nuclei count in [2] is 71.7%; in [3] it was 107%. For the same molecule, the z-score in test [4] (setting [13]) was -2.31; in test [4] (setting [14]), 3.1; in test [4] (setting [15]), 0.136. For the same molecule, the fluorescence slope in test [6] is -0.473 (inactive). Besides, the NADPH fluorescence slope in [7] is -0.000189 (inactive). The slope in [8] is 0.00512 (inactive). In test [9], the molecule was classed as inactive.

Consider `CN1CC=C2C(C#N)=C(N)C(C#N)(C#N)[C@H](c3cccc(Cl)c3)C2C1` (stereo not given in full), for which the cell count in [1] worked out at 642. The inhibition was -6% (inactive) in [1]; -18.6% (inactive) in [3]; 71% (inactive) in test [5]; 5.27% (inactive) in test [10]; 13.6% (inactive) in [11]; 24.1% (inactive) in test [12]. Also, in test [2], the inhibition of aggregation was -38.1% (inactive). Further, the nuclei count was 98.3% in [2] and 125% in test [3]. For the same molecule, the z-score in [4] (setting [13]) was determined as 0.015; in [4] (setting [14]), 5.62; in test [4] (setting [15]) it was 0.205. For the same molecule, the fluorescence slope in test [6] is -0.368 (inactive). Moreover, in test [7], the NADPH fluorescence slope was -4.7e-05 (inactive). Moreover, the slope in test [8] was 0.00551 (inactive). Moreover, the molecule was classed as inactive in [9].

In the case of `c1cc2c(cc1C1=Nn3c(nnc3C3CCCCC3)SC1)OCO2`, in test [1], the cell count is 636. Moreover, the inhibition in [1] was -0.8% (inactive); in test [3], -52.3% (inactive); in test [5] it was -6.06% (inactive); in test [10], -5.58% (inactive); in [11] it was 25.1% (inactive); in test [12], 31% (inactive). Also, the inhibition of aggregation in test [2] is 5.8% (inactive). The nuclei count worked out at 31.9% in [2] and 113% in test [3]. Besides, the z-score in [4] (setting [13]) was -0.24; in test [4] (setting [14]) it was 0.613; in test [4] (setting [15]), -0.0709. In [6], the fluorescence slope was -0.481 (inactive). For the same molecule, the NADPH fluorescence slope in [7] was -8.1e-05 (inactive). Further, the slope in [8] is 0.00571 (inactive). Further, in [9], the molecule was classed as inactive.

As to `Cn1ccnc1SCCC#N`, the cell count in test [1] amounted to 569. Also, the inhibition in [1] is -2.2% (inactive); in test [3], -10.9% (inactive); in [5] it was 6.04% (inactive); in test [10] it was 3.16% (inactive); in test [11], 5.13% (inactive); in [12] it was 14.1% (inactive). The inhibition of aggregation in test [2] was -3.9% (inactive). Also, the nuclei count in test [2] came to 110%; in test [3] it was 116%. The z-score in test [4] (setting [13]) is -0.727; in test [4] (setting [14]), 0.913; in [4] (setting [15]), -1.8. In addition, the fluorescence slope in test [6] was -0.51 (inactive). Besides, the NADPH fluorescence slope in test [7] was -0.000118 (inactive). In addition, the slope in [8] is 0.00562 (inactive). In addition, the call in [9] was inactive.

As for `Cc1ccc(C2/C(=C(/O)c3cnn(-c4ccccc4)c3C)C(=O)C(=O)N2CCN2CCOCC2)o1` (stereo not given), the cell count in test [1] is 520. Also, the inhibition was -2.8% (inactive) in [1]; -56.6% (inactive) in test [3]; -10.5% (inactive) in [5]; -18.9% (inactive) in test [10]; -28.4% (inactive) in test [11]; -75.5% (inactive) in [12]. Besides, the inhibition of aggregation in test [2] is 10.2% (inactive). Also, the nuclei count in [2] was 100%; in [3], 126%. The z-score in test [4] (setting [13]) was -0.925; in test [4] (setting [14]), 1.9; in [4] (setting [15]), -0.672. In [6], the fluorescence slope is -0.531 (inactive). For the same molecule, in test [7], the NADPH fluorescence slope was -4.5e-05 (inactive). Further, the slope in [8] was 0.00497 (inactive). The molecule was classed as inactive in test [9].

Turning to `CC(C)(Oc1ccc(CCNC(=O)c2ccc(Cl)cc2)cc1)C(=O)O`, in [1], the cell count was determined as 649. Besides, the inhibition in test [1] was -3% (inactive); in test [3], -101% (inactive); in test [5], 15.3% (inactive); in test [10] it was 39.4% (inactive); in test [11] it was 9.06% (inactive); in test [12] it was 22.2% (inactive). In addition, in test [2], the inhibition of aggregation was 5.2% (inactive). Besides, the nuclei count in [2] is 107%; in [3] it was 135%. The z-score in test [4] (setting [13]) is -0.113; in [4] (setting [14]) it was -1.08; in test [4] (setting [15]), -0.613. Also, the fluorescence slope in test [6] is -0.452 (inactive). Further, in test [7], the NADPH fluorescence slope is -4.1e-05 (inactive). In addition, the slope in [8] was 0.00448 (inactive). Further, the outcome in test [9] was inactive.

Take `Cn1c([N+](=O)[O-])cnc1COC(N)=O`: the cell count in test [1] was 663. Further, the inhibition is -2.1% (inactive) in [1]; -73.8% (inactive) in [3]; 1.48% (inactive) in test [5]; 15.2% (inactive) in [10]; 16.7% (inactive) in test [11]; 40.5% (inactive) in test [12]. The inhibition of aggregation in test [2] is 6.9% (inactive). The values for the nuclei count in test [2] and in test [3] were 97.8% and 138%, respectively. Also, the values for the z-score in test [4] (setting [13]), in [4] (setting [14]) and in test [4] (setting [15]) were 0.12, 0.491 and 1.01, respectively. Further, the fluorescence slope in test [6] was -0.492 (inactive). In test [7], the NADPH fluorescence slope was -3.9e-05 (inactive). Besides, the slope in test [8] is 0.00486 (inactive). Moreover, in test [9], the outcome was inactive.

On to `CN(C1CCS(=O)(=O)C1)S(=O)(=O)c1cccc2nsnc12` (stereo not given), for which the cell count in [1] was 506. Also, the inhibition in test [1] was -15.3% (inactive); in test [3] it was -64.1% (inactive); in [5] it was -16.8% (inactive); in test [10] it was 19.4% (inactive); in test [11], 15.8% (inactive); in [12], 14.5% (inactive). In addition, the inhibition of aggregation in test [2] is -7.5% (inactive). Further, the nuclei count in [2] worked out at 117%; in test [3], 135%. The z-score in test [4] (setting [13]) was 0.217; in [4] (setting [14]), 0.807; in [4] (setting [15]), -0.289. Further, the fluorescence slope in test [6] is -0.513 (inactive). Further, the NADPH fluorescence slope in test [7] was -6.5e-05 (inactive). In test [8], the slope is 0.00498 (inactive). The outcome in test [9] was inactive.

These data come from PubChem BioAssay.
